# Compounds without any hit were thinned out: in the full panel of roughly 83,000, 20% have a hit.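 Single-dose data. Exposure time 48 hours. Values below 10 considered active.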 Values without a mark were called inactive. Calls of active or inactive are those of the source.
# Tests used:
# Experiment in all cases: NCI-60 one-dose screen, 48 h (100 = growth as untreated, 0 = no growth, -100 = all killed)
# Details in all cases: 10 µM unless noted
# NCI-H23 lung = test system: NCI-H23 lung
# NCI-H226 lung = test system: NCI-H226 lung
# NCI-H322M lung = test system: NCI-H322M lung
# HOP-62 NSCLC = test system: HOP-62 NSCLC
# NCI-H460 lung = test system: NCI-H460 lung
# HOP-92 NSCLC = test system: HOP-92 NSCLC
# NCI-H522 lung = test system: NCI-H522 lung
# A549/ATCC NSCLC = test system: A549/ATCC NSCLC
# 786-0 renal = test system: 786-0 renal
# COLO 205 colon = test system: COLO 205 colon
# DU-145 prostate = test system: DU-145 prostate
# K-562 leukemia = test system: K-562 leukemia
# MALME-3M melanoma = test system: MALME-3M melanoma
# MDA-MB-231 breast = test system: MDA-MB-231 breast
# RXF 393 renal = test system: RXF 393 renal
# SF-268 CNS = test system: SF-268 CNS
# SF-295 CNS = test system: SF-295 CNS
# SF-539 CNS = test system: SF-539 CNS
# UACC-257 melanoma = test system: UACC-257 melanoma
# M14 melanoma = test system: M14 melanoma
SMILES,growth (NCI-H23 lung),growth (NCI-H226 lung),growth (NCI-H322M lung),growth (HOP-62 NSCLC),growth (NCI-H460 lung),growth (HOP-92 NSCLC),growth (NCI-H522 lung),growth (A549/ATCC NSCLC),growth (786-0 renal),growth (COLO 205 colon),growth (DU-145 prostate),growth (K-562 leukemia),growth (MALME-3M melanoma),growth (MDA-MB-231 breast),growth (RXF 393 renal),growth (SF-268 CNS),growth (SF-295 CNS),growth (SF-539 CNS),growth (UACC-257 melanoma),growth (M14 melanoma)
O=C1OCC2=C1C(c1ccncc1)c1cc3c(cc1N2CCO)OCO3 (stereo not given),99.6%,102%,98.3%,93.5%,101%,87.6%,91.2%,98.9%,112%,53.1%,107%,110%,89.9%,101%,99.3%,97.7%,102%,101%,99.5%,107%
Cn1cc(-c2nonc2-c2cn(C)c3ccc(F)cc23)c2ccccc21,23.2%,5.33% (active),40.2%,33.1%,7.52% (active),54.6%,-8.4% (active),24.5%,34.3%,5.23% (active),13.6%,9.9% (active),54.1%,25.6%,-13.4% (active),43.3%,26%,-25.4% (active),60.6%,18.6%
c1ccc(Cn2cc(-c3nc4ccccc4s3)c3cccnc32)cc1,96.6%,92.4%,101%,96.1%,102%,98.3%,87.9%,104%,104%,118%,102%,129%,95%,84%,115%,99%,102%,100%,110%,106%
COc1ccc(/C=C/c2nc3ccccc3nc2/C=C/c2ccc(OC)cc2)cc1,93.5%,90.2%,103%,104%,100%,92.3%,94%,93.9%,88.8%,97.4%,105%,101%,109%,111%,80.3%,99.5%,102%,89.8%,106%,93%
C=C(C)C1CC(O)C2(C)CCCC3C2C1CC(C)C3(C)CC/C(C)=C/C(O)C1CCC(=O)c2c(OC)cc(OC)cc21 (stereo not given),48.9%,71.2%,78.9%,46.7%,14.7%,58.5%,53.6%,30.8%,58%,40.8%,43.3%,22%,52%,48.6%,52.7%,44.5%,41.4%,50.8%,12.6%,72.7%
CCOc1cc2ncc(C#N)c(Nc3ccc(F)c(Cl)c3)c2cc1NC(=O)CC1CCSS1 (stereo not given),-50.6% (active),-50.9% (active),-74.5% (active),-66% (active),-64.4% (active),-15.3% (active),-48.6% (active),-75.6% (active),12.1%,-73.5% (active),-81.5% (active),-26.4% (active),-57.8% (active),-66.4% (active),-56.5% (active),-55.2% (active),-36.8% (active),-12.6% (active),-53.6% (active),-66.8% (active)
CC(O)CN1CC(O)=C(c2nc3ccccc3s2)C1=N (stereo not given),83%,103%,111%,95.2%,113%,88.1%,99.9%,116%,100%,108%,115%,105%,97.6%,108%,113%,108%,129%,104%,119%,114%
COc1cc2c(cc1-c1c(C)noc1C)ncc1nc(C3CCOCC3)n([C@H](C)COC(F)F)c12,60.1%,55.2%,41.2%,35.2%,59.2%,36.9%,31.2%,36.2%,48%,31.6%,69.2%,30.5%,71.7%,46.3%,54.8%,65.5%,49.7%,33.6%,31.8%,46.2%
CN(C)S(=O)(=O)c1ccc(S(=O)(=O)Nc2cccc(Cl)c2N2CCCCC2)cc1,84.1%,82.9%,98.7%,87.9%,93.6%,72.4%,68.7%,66.9%,87.9%,106%,89.1%,55.6%,106%,66.6%,88%,89.5%,78.1%,94%,74.1%,-35.4% (active)
Cc1ccc2c(C(C[N+](=O)[O-])c3ccccc3)c(-c3ccccc3)[nH]c2c1 (stereo not given),39.4% [9.5 µM],35.3% [9.5 µM],41.7% [9.5 µM],20.2% [9.5 µM],12.2% [9.5 µM],25.8% [9.5 µM],-37.8% [9.5 µM] (active),28.6% [9.5 µM],30.8% [9.5 µM],9.02% [9.5 µM] (active),30.3% [9.5 µM],10.9% [9.5 µM],44.7% [9.5 µM],37.2% [9.5 µM],5.65% [9.5 µM] (active),35.2% [9.5 µM],9.43% [9.5 µM] (active),8.82% [9.5 µM] (active),27.6% [9.5 µM],22.3% [9.5 µM]
O=C1Nc2c(ccc(Cl)c2Cl)/C1=C\c1cc(C(F)(F)F)cc(C(F)(F)F)c1,13.3%,24.5%,74.1%,20.2%,-18% (active),-22.6% (active),22.3%,26%,-11.2% (active),-74.9% (active),24.8%,0.912% (active),-55.5% (active),-17.4% (active),21.8%,9.57% (active),5.61% (active),-11.3% (active),25%,-18.2% (active)
C=CCSSc1ncnc2c1ncn2C1OC(CO)C(O)C1O (stereo not given),39.7%,65%,33.6%,19.8%,43.3%,28.2%,11.3%,79.7%,14.6%,25.6%,35.2%,40%,48.3%,48.1%,34.6%,28%,17.9%,19.9%,39.8%,15.4%
CN1CCN(c2ccc3nc(-c4ccc(OCCCCN5CCN(CCCCN6C(=O)c7cccc8cccc(c78)C6=O)CC5)cc4)[nH]c3c2)CC1,85.3%,86.6%,90.5%,64.1%,71.9%,-54.4% (active),65%,57.1%,53%,77.8%,45%,56.5%,28%,62.7%,16.1%,65.7%,29.1%,39.8%,59.8%,94.9%
COc1cc2c(cc1-c1c(C)noc1C)ncc1nc(C3CCC(F)(F)CC3)n([C@H](C)COC(F)F)c12,60.1%,51.1%,42.6%,36.9%,56.4%,32%,30.3%,40%,46.9%,25.1%,71.4%,30.5%,67.5%,44.1%,55.8%,67.4%,49.3%,34%,34.9%,45.9%
CCOC(=O)c1c(C)oc2ncnc(N3CCN(C(=S)Nc4ccccc4)CC3)c12,90.8%,87.2%,92.3%,87.2%,103%,83.3%,80.9%,92%,97.8%,104%,101%,85%,99.9%,89.1%,90.8%,94.1%,96%,91.8%,98%,104%
